# In the library only some 0.46% were active in any assay of this set; here they are far more common.
# ERAP1 HTS inh: blocks human ERAP1 aminopeptidase activity | Q9NZ08 | recombinant ERAP1, Leu-AMC fluorescence, 60 min | inhibition, % at 10.7 µM | 340,000 tested, 0.15% active;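 active = mean replicate inhibition of at least 30%, or all replicates individually reaching that 30% level; inactive = mean below 30% and not every replicate reaching it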;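 also: 0% = neutral control wells and 100% = L-leucinethiol positive control wells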
# Target sequence (Q9NZ08 whole entry, looked up): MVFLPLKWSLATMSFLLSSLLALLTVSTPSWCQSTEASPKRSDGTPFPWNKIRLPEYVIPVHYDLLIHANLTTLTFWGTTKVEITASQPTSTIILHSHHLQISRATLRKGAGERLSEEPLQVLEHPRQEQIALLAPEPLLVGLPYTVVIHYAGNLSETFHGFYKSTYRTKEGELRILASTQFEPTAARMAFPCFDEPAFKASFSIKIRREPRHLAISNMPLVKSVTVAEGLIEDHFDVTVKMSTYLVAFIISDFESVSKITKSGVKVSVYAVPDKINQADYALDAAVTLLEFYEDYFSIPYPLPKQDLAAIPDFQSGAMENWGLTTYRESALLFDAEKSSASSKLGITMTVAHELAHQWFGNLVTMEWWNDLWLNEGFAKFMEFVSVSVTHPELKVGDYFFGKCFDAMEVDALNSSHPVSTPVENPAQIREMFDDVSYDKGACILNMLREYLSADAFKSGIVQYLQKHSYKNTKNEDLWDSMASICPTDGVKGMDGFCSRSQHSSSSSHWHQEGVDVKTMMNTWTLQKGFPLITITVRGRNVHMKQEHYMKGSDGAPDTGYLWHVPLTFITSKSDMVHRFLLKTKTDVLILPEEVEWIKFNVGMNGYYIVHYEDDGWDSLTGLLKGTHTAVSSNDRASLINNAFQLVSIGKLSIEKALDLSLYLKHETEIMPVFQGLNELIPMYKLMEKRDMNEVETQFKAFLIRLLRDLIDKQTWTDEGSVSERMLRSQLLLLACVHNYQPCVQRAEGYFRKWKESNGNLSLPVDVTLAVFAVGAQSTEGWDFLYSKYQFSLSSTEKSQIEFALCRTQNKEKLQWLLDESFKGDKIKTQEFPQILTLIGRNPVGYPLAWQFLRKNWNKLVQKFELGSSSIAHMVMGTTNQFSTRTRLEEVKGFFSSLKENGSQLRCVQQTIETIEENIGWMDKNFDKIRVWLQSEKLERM
# PDI inh: inhibitors of human protein disulfide isomerase; AID 588391; P07237; PDI insulin aggregation turbidity, A650, 90 min; 350,000 tested, 0.052% active; inhibition, % at 10 µM;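 active = mean inhibition across replicates of 30% or more, whatever share of single replicates reach that level; inconclusive = mean inhibition below 30% while every single replicate reaches 30%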
# PglD inh: inhibitors of Campylobacter jejuni PglD acetyltransferase | purified PglD enzyme, DTNB colorimetric CoA detection | inhibition, % at 12.5 µM | 360,000 tested, 0.098% active | AID 602405; in the data active = inhibition above about 16%, passing the limit was not always enough; inconclusive = no clear call, values can overlap the other calls
# CaV13 ICDI inh: Primary screen for inhibitors of IQ motif and Ca2+-dependent inactivation inhibitor domain binding in CACNA1D, Förster resonance energy transfer in living cells, …; 340,000 tested, 0.098% active; inhibition, % at 12.3 µM; HEK cells, CFP/YFP FRET ICDI-IQ, plate reader, 10 min; percent FRET-ratio fall versus neutral wells;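 active = mean replicate inhibition of at least 30% and at least 1% of replicates passing that level; inconclusive = only one of the two criteria is met; inactive = neither criterion is met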;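 also: 0% = median of the neutral control wells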
# ERp5 block: blocks human ERp5 reductase activity on insulin; inhibition, % at 9.99 µM; Q15084; 350,000 tested, 0.05% active; ERp5 insulin aggregation, absorbance 650 nm, 90 min;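 active = mean replicate inhibition above about 25%, with every replicate also reaching it, limit read from the data, passing the limit was not always enough; inconclusive = only one of those two criteria met; inactive = neither criterion met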
# PGC1a acetyl inh: modulators of PGC1a acetylation; U2OS PGC1a acetylation, AlphaScreen anti-acetyl-lysine; with virally co-expressed GCN5 acetyltransferase; inhibition, % at 15.6 µM; 350,000 tested, 0.17% active; AID 651687;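 active = every replicate shows inhibition of at least 40%; inconclusive = mean inhibition at least 40% but some replicate below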;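 also: 0% = neutral control wells and 100% = positive control wells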
# PglD inh SP: confirmation of Campylobacter jejuni PglD acetyltransferase inhibitors | AID 743156 | Purified C. jejuni PglD, DTNB absorbance 412 nm | 320 tested, under 10 active | inhibition, % at 20 µM | shares compounds with PglD inh;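 active = mean inhibition across replicates of at least 20% with every single replicate also at 20% or more; inconclusive = mean inhibition at least 20% but some replicate falls below 20%; inactive = mean inhibition under 20% and not all replicates reach it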;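 also: initial rate of CoA release by acetyl transfer from AcCoA to the UDP-4-amino sugar; 0% = median of neutral control wells and 100% = median of positive control wells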
# Active calls of the source: *; ? = inconclusive; · = not tested or not shown; ! = repeats disagree.
SMILES,ERAP1 HTS inh,PDI inh,PglD inh,CaV13 ICDI inh,ERp5 block,PGC1a acetyl inh,PglD inh SP
CO[C@@H]1CN(C)C(=O)c2ccc(NC(C)=O)cc2OC[C@H](C)N(CCc2ccccc2)C[C@H]1C,0,·,1,·,1,-4,·
Cc1n[nH]c(=O)c2c(NC(=O)CSc3nnnn3-c3ccccc3)oc(C)c12,5,2,0,-2,-5,·,·
COc1cccc(-c2ccc3c(c2)[C@H]2[C@H](CCN2C(=O)c2ccc(F)cc2)[C@H](CO)N3)c1,1,·,-4,·,3,1,·
Cc1c(C(=O)O)sc2nc(/C=C/c3cccc(O)c3)[nH]c(=O)c12,-26,3,45*,-3,1,1,79*
CCOc1ccc(CCN2C(=O)C(=O)N([C@@H](CC(C)C)CN3CCC[C@H]3CN3C(=O)C(=O)NC[C@@H]3Cc3ccccc3)C[C@@H]2Cc2ccc(O)cc2)cc1,·,·,·,-6,-4,·,·
COc1ccc2c3c([nH]c2c1)[C@H](CO)N(C(=O)C1CCCC1)CC31CCN(C(=O)NC(C)C)CC1,3,·,·,·,5,·,·
COC(=O)[C@H]1[C@H](CO)[C@H]2Cn3c(ccc(/C=C/c4ccccc4)c3=O)[C@H]2N1C(=O)C1CCCC1,-6,·,-3,·,5,·,·
O=C([C@H]1[C@H](CO)[C@H]2Cn3c(cccc3=O)[C@H]2N1C(=O)C1CCCCC1)N1CCOCC1,0,·,-4,·,-4,·,·
CC(c1ccccc1)n1c(CO)nc2ccccc21 (stereo not given),-2,2,67*,-19,0,-3,2
O=C(CN1CCOCC1)Nc1ccccc1Sc1ccccc1,-2,-4,·,-16,1,17,·
CC(=O)N1C[C@@H]2[C@H](c3ccccc31)[C@@H](CO)N2C(=O)c1ccc(F)cc1,-1,·,0,·,-5,1,·
CCC(OC(=O)CNS(=O)(=O)c1ccccc1)C(=O)c1ccccc1 (stereo not given),-3,5,20*,-3,3,-3,-2
Cc1nc([N+](=O)[O-])c(Sc2nc3ccccc3n2C)n1Cc1ccccc1,-3,-1,30*,-17,1,-2,7
COc1ccc(C(CNc2ccc(S(C)(=O)=O)cc2[N+](=O)[O-])N(C)C)cc1OC (stereo not given),2,-18,23*,-3,4,-10,2
O=C(Nc1ccc(C(=O)N2CCOCC2)cc1)Nc1cccc(Cl)c1,·,-4,25*,-4,·,-1,3
CO[C@@H]1CN(C)C(=O)c2cc(NC(C)=O)ccc2OC[C@@H](C)N(Cc2cccc(F)c2)C[C@@H]1C,·,·,·,·,·,-1,·
CCCCc1ccc(S(=O)(=O)NC(=O)C2(C)CCN2C(=O)CCc2cccs2)cc1 (stereo not given),0,8,69*,-6,-12,·,3
O=C(CSCCO)Nc1cccc(C(F)(F)F)c1,·,-1,23*,-8,·,-3,-1
C[C@@H]1CN([C@@H](C)CO)C(=O)c2cc(NC(=O)CCCN(C)C)ccc2O[C@@H]1CN(C)CC1CCCCC1,-4,·,·,·,·,-4,·
CC(C)Cc1nc(N2CCN(C(=O)c3ccco3)CC2)c(C#N)c2c1CCC2,·,-1,21*,·,·,-16,?
Cc1ccc(N(CC(=O)NC(C)c2ccccc2)S(=O)(=O)c2c(C)noc2C)cc1 (stereo not given),-1,-9,27*,-2,3,·,-5
C[C@@H]1CN([C@H](C)CO)C(=O)c2cc(NC(=O)CCN3CCOCC3)ccc2O[C@@H]1CN(C)Cc1ccc(Cl)c(Cl)c1,-1,·,-7,·,11,-1,·
CCC(=O)N1CC[C@@H]2[C@H]1c1cc(-c3ccc(C(=O)N(C)C)cc3)ccc1N[C@@H]2CO,3,·,2,·,0,-9,·
c1ccc2c(c1)oc1c(Nc3ccc(CN4CCOCC4)cc3)ncnc12,·,-6,20*,-5,·,-8,1
CCOc1cc(N2CCOCC2)c(OCC)cc1NC(=O)COC(=O)COc1ccc(C#N)cc1,-1,-6,33*,-7,5,·,-2
SMILES,ERAP1 HTS inh,PDI inh,PglD inh,CaV13 ICDI inh,ERp5 block,PGC1a acetyl inh,PglD inh SP
COc1ccc(NC(=O)Nc2ccc3c(c2)[C@H]2C[C@H](CC(=O)N4CCc5ccccc5C4)O[C@@H](CO)[C@H]2O3)cc1,0,·,1,·,5,4,·
Cc1cccc2cc(C3CC(c4ccco4)=NN3C(=O)CCC(=O)O)c(Cl)nc12 (stereo not given),-2,6,23*,-19,-1,·,-6
CC(C)CC#Cc1cnc2c(c1)C(=O)N([C@H](C)CO)C[C@@H](C)[C@H](CN(C)C(=O)c1ccc3c(c1)OCO3)O2,-1,·,1,·,13,5,·
CC(=O)NCC(=O)OCC(=O)c1ccc(Cl)cc1,-2,17,26*,-4,-2,-4,4
CC(C)C(NC(=O)OCc1ccccc1)C(=O)NC(Cc1ccc(O)cc1)C(=O)O (stereo not given),0,-10,-4,-4,0,-3,·
CCCc1cc(=O)oc2c(CN3CCN(C)CC3)c(O)c(Cl)cc12,·,3,-2,-5,·,7,·
COC(=O)C(=N/Nc1ccccc1C(=O)OC)/C(C)=N/O,4,-3,20*,-6,0,5,2
C[C@@H]1CN([C@H](C)CO)C(=O)c2cc(C#CC3(O)CCCC3)cnc2O[C@H]1CN(C)C,2,·,9,·,-3,4,·
CCOC(=O)CNC(=S)N(Cc1ccccc1)Cc1cccnc1,-1,-1,32*,6,1,-7,1
Cc1noc(C)c1S(=O)(=O)Nc1cccc2c1O[C@@H](CN(C)C(=O)Nc1ccc(C(F)(F)F)cc1)[C@@H](C)CN([C@H](C)CO)C2=O,3,·,2,·,7,0,·
CN(C)c1nc(OCC(=O)NC(C)(C)C)nc(N(C)C)n1,·,-3,22*,2,·,-3,1
Cc1ccc2nc(C)cc(OCC(=O)O)c2c1,·,2,21*,-4,·,-59,-4
CCOc1ccccc1NC(=O)N1CCCC1C(=O)Nc1ccc(-n2cnnn2)c(C)c1 (stereo not given),·,5,25*,·,·,-5,1
COC(=O)C1SCC2C(=O)N(Cc3ccc(F)cc3)CC(=O)N21 (stereo not given),0,7,26*,-3,1,2,5
NC(=S)N=Nc1c(O)[nH]c2ccc(F)cc12,-1,3,·,-5,1,·,·
O=C(NCc1ccco1)Oc1ccccc1,·,-3,21*,-5,·,-7,-6
CC(C)(C)NC(=O)COC(=O)c1ccccc1Nc1ccc(SC(F)F)cc1,·,-3,20*,-19,·,1,?
O=C(Nc1cccnc1Cl)c1cc([N+](=O)[O-])ccc1Cl,-3,-3,3,0,-1,-4,·

# High-throughput results: PubChem BioAssay, Broad Institute
